From the supplement of paper PMC10849652
The full data set covers some 8,800 targets. This sample favours those with a hit. About 0.5% of all pairs of compound and target were hits.

How the values were obtained:
Experiment in all cases: log2 fold change, soluble protein after heating vs DMSO (PISA); higher = thermal stabilisation; K562 lysate, 10 uM; active = over 0.2 and 3.5 SD of the protein, either way, in both replicates (recomputed)
[1] = compound: NCC(=O)Nc1ccc(-n2nc(C(F)(F)F)cc2-c2ccc3c(ccc4ccccc43)c2)cc1
Summary of the method: (§1)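 Pellets of K562 cells were dounce-homogenised in PBS pH 7.4 with 1 mM MgCl2, and the crude extract was held at 1 mg/mL protein for a 30 min treatment with 10 μM compound. Aliquots were heated for 3 min over 48°C-58°C and pooled before NP-40 was added to 0.5% at 4°C. The supernatant from 21,000xg for 90 min was quantified by TMTpro 16plex LC-MS/MS with channel sums equalised. Values are reported from duplicates as log-two fold change in thermal stability relative to solvent controls.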

vorinostat = compound: O=C(CCCCCCC(=O)Nc1ccccc1)NO [vorinostat]
Summary of the method: as §1

silmitasertib = compound: O=C(O)c1ccc2c(c1)nc(Nc1cccc(Cl)c1)c1ccncc12 [silmitasertib]
Summary of the method: as §1

[2] = compound: O=C1NC(=O)C(c2cnc3ccccn23)=C1c1cn2c3c(cc(F)cc13)CN(C(=O)N1CCCCC1)CC2
Summary of the method: as §1

entospletinib = compound: c1cn2cc(-c3ccc4cn[nH]c4c3)nc(Nc3ccc(N4CCOCC4)cc3)c2n1 [entospletinib]
Summary of the method: as §1

Measured: log2 fold change

TUBB6 (UniProt Q9BUF5)
Chain of UniProt Q9BUF5 (Q9BUF5 whole entry, looked up): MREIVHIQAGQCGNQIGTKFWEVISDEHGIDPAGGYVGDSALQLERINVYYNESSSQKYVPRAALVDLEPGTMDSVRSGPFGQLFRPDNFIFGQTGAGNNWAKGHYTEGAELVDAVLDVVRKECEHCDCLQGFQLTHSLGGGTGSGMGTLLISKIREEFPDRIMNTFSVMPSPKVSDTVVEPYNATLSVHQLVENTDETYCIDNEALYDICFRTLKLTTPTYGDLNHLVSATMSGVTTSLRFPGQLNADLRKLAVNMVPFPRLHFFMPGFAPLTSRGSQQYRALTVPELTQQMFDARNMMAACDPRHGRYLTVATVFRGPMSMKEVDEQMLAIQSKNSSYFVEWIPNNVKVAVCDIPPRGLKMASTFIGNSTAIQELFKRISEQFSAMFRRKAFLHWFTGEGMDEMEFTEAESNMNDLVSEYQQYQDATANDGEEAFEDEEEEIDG
inactive: [1] 0.013 | silmitasertib 0.04 | [2] 0.013 | entospletinib 0.004
active: vorinostat -0.558

TFIP11 (UniProt Q9UBB9)
Chain of UniProt Q9UBB9 (Q9UBB9 whole entry, looked up): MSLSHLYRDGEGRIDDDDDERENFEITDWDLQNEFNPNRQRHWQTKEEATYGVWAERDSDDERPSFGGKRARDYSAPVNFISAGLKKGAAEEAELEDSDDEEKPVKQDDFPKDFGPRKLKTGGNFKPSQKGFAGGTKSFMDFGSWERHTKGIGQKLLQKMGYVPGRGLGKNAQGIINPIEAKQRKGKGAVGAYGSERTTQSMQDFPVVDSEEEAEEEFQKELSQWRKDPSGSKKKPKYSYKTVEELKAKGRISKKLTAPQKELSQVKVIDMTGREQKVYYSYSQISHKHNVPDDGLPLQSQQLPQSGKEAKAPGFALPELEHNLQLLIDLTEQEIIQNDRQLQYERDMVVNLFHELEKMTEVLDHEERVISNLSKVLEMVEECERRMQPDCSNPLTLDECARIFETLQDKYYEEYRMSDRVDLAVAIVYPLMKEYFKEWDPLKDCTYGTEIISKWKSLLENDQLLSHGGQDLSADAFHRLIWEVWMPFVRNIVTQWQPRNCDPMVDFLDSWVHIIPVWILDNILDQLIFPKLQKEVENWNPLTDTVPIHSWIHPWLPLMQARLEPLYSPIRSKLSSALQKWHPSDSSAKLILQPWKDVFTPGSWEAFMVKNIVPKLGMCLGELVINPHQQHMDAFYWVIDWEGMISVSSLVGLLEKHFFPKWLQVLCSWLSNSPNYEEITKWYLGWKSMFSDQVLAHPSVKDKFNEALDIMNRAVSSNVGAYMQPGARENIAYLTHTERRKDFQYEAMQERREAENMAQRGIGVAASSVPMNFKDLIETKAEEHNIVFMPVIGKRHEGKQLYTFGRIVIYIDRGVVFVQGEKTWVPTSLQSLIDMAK
inactive: [1] -0.001 | vorinostat -0.06 | silmitasertib 0.013 | [2] 0.001 | entospletinib 0.067

TTC38 (UniProt Q5R3I4)
Chain of UniProt Q5R3I4 (Q5R3I4 whole entry, looked up): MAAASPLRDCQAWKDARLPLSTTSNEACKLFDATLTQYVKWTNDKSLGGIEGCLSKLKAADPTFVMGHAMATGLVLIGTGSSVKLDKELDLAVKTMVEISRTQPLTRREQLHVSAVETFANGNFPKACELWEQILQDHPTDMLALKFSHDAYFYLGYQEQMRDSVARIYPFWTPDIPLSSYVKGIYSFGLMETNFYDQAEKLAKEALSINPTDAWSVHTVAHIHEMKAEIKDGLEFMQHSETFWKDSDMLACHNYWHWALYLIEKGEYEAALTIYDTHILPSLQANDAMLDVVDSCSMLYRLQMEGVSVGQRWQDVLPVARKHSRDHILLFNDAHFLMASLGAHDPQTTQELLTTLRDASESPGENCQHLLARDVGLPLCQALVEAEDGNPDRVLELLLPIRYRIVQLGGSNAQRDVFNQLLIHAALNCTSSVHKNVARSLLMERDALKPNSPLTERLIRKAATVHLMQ
inactive: [1] 0.017 | vorinostat -0.044 | silmitasertib -0.014 | [2] -0.022 | entospletinib 0.029

TTC12 isoform 2 (UniProt Q9H892)
inactive: [1] -0.01 | vorinostat -0.163 | silmitasertib 0.078 | [2] -0.058 | entospletinib -0.03

UBE2L6 (UniProt O14933)
Chain of UniProt O14933 (O14933 whole entry, looked up): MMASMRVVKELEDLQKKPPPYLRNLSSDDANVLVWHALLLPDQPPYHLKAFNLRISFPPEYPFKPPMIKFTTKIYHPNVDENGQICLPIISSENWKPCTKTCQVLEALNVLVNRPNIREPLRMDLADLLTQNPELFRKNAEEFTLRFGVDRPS
active: vorinostat -0.477
inactive: [1] -0.071 | silmitasertib 0.037 | [2] 0 | entospletinib -0.011

TFCP2 (UniProt Q12800)
Chain of UniProt Q12800 (Q12800 whole entry, looked up): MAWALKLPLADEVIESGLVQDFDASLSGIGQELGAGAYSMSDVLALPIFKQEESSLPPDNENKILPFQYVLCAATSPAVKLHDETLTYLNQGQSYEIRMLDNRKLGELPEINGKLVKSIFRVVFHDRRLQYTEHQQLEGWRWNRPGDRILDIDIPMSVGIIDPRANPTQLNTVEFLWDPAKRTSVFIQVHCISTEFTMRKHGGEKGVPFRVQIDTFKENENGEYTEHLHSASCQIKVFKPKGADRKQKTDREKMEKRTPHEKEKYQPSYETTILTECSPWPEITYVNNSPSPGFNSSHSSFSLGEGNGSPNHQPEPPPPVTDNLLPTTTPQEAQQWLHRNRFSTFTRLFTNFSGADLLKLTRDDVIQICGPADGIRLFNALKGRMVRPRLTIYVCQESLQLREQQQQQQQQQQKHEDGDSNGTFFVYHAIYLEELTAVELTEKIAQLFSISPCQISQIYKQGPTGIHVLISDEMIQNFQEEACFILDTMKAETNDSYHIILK
active: vorinostat -0.465
inactive: [1] -0.072 | silmitasertib 0.045 | [2] 0.029 | entospletinib 0.051

TUBA1B (UniProt P68363)
Chain of UniProt P68363 (P68363 whole entry, looked up): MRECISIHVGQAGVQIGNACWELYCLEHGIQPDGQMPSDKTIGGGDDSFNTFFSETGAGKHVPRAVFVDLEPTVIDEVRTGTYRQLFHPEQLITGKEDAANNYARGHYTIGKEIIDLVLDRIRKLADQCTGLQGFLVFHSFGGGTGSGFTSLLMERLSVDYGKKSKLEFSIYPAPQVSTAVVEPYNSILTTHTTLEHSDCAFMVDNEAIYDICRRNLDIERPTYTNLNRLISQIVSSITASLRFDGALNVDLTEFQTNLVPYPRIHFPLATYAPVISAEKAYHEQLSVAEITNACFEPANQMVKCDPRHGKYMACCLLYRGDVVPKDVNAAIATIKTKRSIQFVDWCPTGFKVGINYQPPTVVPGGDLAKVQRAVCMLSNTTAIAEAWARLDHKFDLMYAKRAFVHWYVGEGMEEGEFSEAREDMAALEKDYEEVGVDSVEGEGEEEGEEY
inactive: [1] -0.005 | silmitasertib 0.018 | [2] 0.026 | entospletinib 0.01
active: vorinostat -0.66

TTL (UniProt Q8NG68)
Chain of UniProt Q8NG68 (Q8NG68 whole entry, looked up): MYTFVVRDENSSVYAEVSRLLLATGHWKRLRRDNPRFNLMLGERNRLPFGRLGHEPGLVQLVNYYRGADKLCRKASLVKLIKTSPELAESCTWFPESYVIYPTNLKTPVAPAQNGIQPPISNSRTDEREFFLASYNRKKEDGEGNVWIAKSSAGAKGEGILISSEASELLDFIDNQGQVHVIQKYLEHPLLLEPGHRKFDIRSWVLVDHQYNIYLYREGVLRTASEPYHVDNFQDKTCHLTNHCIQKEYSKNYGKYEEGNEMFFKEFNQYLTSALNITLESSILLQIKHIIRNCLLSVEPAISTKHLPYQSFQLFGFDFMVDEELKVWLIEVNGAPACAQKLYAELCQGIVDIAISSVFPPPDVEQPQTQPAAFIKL
active: vorinostat -0.376
inactive: [1] -0.027 | silmitasertib 0.021 | [2] 0.057 | entospletinib 0.138

UBE4A isoform 2 (UniProt Q14139)
inactive: [1] 0.007 | silmitasertib 0.019 | [2] 0.029 | entospletinib 0.026
active: vorinostat -0.257

TIMELESS (UniProt Q9UNS1)
inactive: [1] 0 | silmitasertib 0.018 | [2] 0.062 | entospletinib 0.017
active: vorinostat -0.412

TXNRD2 (UniProt Q9NNW7)
inactive: [1] -0.016 | vorinostat 0.125 | silmitasertib -0.025 | [2] 0.029 | entospletinib 0.023

TBC1D2B (UniProt Q9UPU7)
active: vorinostat -0.249
inactive: [1] -0.007 | silmitasertib 0.049 | [2] -0.047 | entospletinib -0.061

TPX2 (UniProt Q9ULW0)
inactive: [1] 0.003 | silmitasertib -0.04 | [2] 0.009 | entospletinib 0.015
active: vorinostat -0.498

TSFM (UniProt P43897)
inactive: [1] 0.002 | silmitasertib 0.043 | [2] 0.035 | entospletinib -0.014
active: vorinostat -0.261

TMPO (UniProt P42166)
active: vorinostat -0.569
inactive: [1] 0.037 | silmitasertib -0.057 | [2] 0.009 | entospletinib -0.029

TPM3 (UniProt P06753)
inactive: [1] 0.004 | vorinostat 0.112 | silmitasertib 0.012 | [2] -0.004 | entospletinib 0.008

TGFBRAP1 (UniProt Q8WUH2)
active: vorinostat -0.433
inactive: [1] -0.039 | silmitasertib 0.051 | [2] -0.018 | entospletinib 0.024

TRAPPC9 isoform 2 (UniProt Q96Q05)
Chain of UniProt Q96Q05 (Q96Q05 whole entry, looked up): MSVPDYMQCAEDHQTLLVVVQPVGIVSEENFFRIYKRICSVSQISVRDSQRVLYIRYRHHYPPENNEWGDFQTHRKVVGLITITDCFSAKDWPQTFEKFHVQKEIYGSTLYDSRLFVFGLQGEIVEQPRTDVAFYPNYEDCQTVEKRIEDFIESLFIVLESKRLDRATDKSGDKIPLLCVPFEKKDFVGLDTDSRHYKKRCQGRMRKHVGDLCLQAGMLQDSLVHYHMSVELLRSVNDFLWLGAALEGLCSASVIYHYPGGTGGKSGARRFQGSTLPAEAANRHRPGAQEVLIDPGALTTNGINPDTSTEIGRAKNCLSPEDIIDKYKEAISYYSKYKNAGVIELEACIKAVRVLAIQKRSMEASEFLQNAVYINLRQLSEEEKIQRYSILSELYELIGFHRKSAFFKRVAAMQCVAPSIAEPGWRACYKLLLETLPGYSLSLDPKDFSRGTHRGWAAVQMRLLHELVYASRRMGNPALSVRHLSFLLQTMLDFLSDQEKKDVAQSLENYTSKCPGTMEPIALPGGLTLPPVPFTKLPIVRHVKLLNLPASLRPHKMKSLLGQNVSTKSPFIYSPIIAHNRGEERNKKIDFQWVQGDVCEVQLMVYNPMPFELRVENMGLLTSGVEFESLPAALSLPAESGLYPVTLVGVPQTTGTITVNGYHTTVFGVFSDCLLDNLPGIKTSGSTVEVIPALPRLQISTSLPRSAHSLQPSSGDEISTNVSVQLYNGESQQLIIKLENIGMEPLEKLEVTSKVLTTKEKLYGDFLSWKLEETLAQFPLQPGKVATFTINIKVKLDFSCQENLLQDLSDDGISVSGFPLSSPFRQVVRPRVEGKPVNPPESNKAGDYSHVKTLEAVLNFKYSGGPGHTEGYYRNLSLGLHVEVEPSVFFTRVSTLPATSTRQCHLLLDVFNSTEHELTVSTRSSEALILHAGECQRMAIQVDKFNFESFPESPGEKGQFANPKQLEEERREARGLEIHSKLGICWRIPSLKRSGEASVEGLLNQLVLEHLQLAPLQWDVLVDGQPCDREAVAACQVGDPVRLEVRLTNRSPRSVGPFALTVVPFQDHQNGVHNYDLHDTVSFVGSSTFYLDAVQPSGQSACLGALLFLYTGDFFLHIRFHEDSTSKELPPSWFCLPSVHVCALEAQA
active: vorinostat -0.375
inactive: [1] 0.005 | silmitasertib 0.046 | [2] 0 | entospletinib -0.049

UBE2D1 (UniProt P51668)
inactive: [1] -0.01 | vorinostat 0.088 | silmitasertib -0.101 | [2] -0.001 | entospletinib 0.056

UFM1 (UniProt P61960)
Chain of UniProt P61960 (P61960 whole entry, looked up): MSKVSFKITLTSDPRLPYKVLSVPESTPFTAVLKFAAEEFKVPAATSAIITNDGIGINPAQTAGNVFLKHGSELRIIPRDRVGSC
inactive: [1] -0.247 | vorinostat 0.036 | silmitasertib -0.074 | [2] -0.109 | entospletinib -0.011

UBE2H (UniProt P62256)
inactive: [1] 0.023 | vorinostat 0.093 | silmitasertib -0.003 | [2] -0.003 | entospletinib -0.012

TK1 (UniProt P04183)
inactive: [1] 0.04 | vorinostat -0.028 | silmitasertib -0.001 | [2] 0.014 | entospletinib 0.035

TPM3 isoform 3 (UniProt P06753)
inactive: [1] -0.111 | vorinostat 0.048 | silmitasertib -0.047 | [2] -0.15 | entospletinib -0.024

TMOD1 (UniProt P28289)
Chain of UniProt P28289 (P28289 whole entry, looked up): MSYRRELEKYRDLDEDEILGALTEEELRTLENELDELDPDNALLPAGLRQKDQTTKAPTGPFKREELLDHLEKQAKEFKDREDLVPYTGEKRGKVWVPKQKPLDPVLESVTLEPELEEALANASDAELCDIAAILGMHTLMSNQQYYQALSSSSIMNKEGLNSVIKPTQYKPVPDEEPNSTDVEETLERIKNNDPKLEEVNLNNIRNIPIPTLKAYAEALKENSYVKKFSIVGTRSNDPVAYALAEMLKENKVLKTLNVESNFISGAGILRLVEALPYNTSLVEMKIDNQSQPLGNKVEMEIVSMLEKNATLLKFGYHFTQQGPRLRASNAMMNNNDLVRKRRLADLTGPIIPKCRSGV
active: vorinostat -0.312
inactive: [1] 0.005 | silmitasertib 0.02 | [2] -0.005 | entospletinib 0.01

TRIM44 (UniProt Q96DX7)
inactive: [1] 0.024 | vorinostat -0.031 | silmitasertib 0.062 | [2] -0.015 | entospletinib -0.051
